Here are results for 30 compounds from PubChem BioAssay (Tox21).

For experiment [1], the target named is Cytochrome P450 2C19 (Homo sapiens) (UniProt P33261). Description: Cytochrome P450 Family 2 Subfamily C Member 19 (CYP2C19) small molecule antagonists: luciferase reporter qHTS assay (AID 1671197). Note: nearly all actives have a fitted effect of over 65% in size. The conditions noted are these: P450-Glo CYP2C19 enzyme, luciferin luminescence, 1 h; series mostly up to 115 µM. Summed up:
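P450-Glo CYP2C19 system: enzyme-substrate mix with compound 10 min at room temperature, then NADPH regeneration solution, 1 h at 37C. Proluciferin-to-luciferin conversion detected by luminescence after 20 min with detection reagent; ketoconazole as positive control.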

Experiment [2] deals with Cytochrome P450 2C9 (Homo sapiens) (UniProt P11712). Description: Cytochrome P450 Family 2 Subfamily C Member 9 (CYP2C9) small molecule antagonists: luciferase reporter qHTS assay (AID 1671198). Note: nearly all actives have a fitted effect of over 50% in size. The conditions noted are these: P450-Glo CYP2C9 enzyme assay, luciferin luminescence; series mostly up to 115 µM. In outline:
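P450-Glo proluciferin substrate with CYP2C9 enzyme; 10 min RT preincubation, then NADPH regeneration 1 h at 37C; luciferin detection reagent 20 min RT, luminescence in relative luminescence units.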
(In general: In a reporter assay the amount or activity of a reporter protein is the signal.)

Experiment [3] concerns the target Cytochrome P450 1A2 (Homo sapiens) (UniProt P05177). Description: Cytochrome P450 Family 1 Subfamily A Member 2 (CYP1A2) small molecule antagonists: luciferase reporter qHTS assay (AID 1671199). Note: nearly all actives have a fitted effect of over 50% in size. The conditions noted are these: P450-Glo CYP1A2 enzyme, luciferin luminescence, 1 h; series mostly up to 115 µM. In outline:
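Luminescence from luciferin formed by CYP1A2 from a proluciferin substrate, read 20 min after detection reagent. Compound was pre-incubated 10 min with enzyme-substrate, and reaction started with NADPH regeneration solution for 1 h at room temperature; furafylline control.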

Experiment [4] has as its target Voltage-gated inwardly rectifying potassium channel KCNH2 (Homo sapiens) (UniProt Q12809). Description: Human Ether-a-go-go-Related Gene (hERG) channel small molecule antagonists: fluorescence cell-based qHTS assay (AID 1671200). Note: nearly all actives have a fitted effect of over 50% in size. The conditions noted are these: hERG-U2OS cells, FluxOR thallium flux fluorescence; series mostly up to 76.8 µM. In outline:
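Thallium served as the potassium surrogate; its influx into dye-loaded U2OS cells carrying the channel was measured by fluorescence over 2 min.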

The target in experiment [5] is Cytochrome P450 3A4 (Homo sapiens) (UniProt P08684). Kind of experiment: Cytochrome P450 Family 3 Subfamily A Member 4 (CYP3A4) small molecule antagonists: luciferase reporter qHTS assay (AID 1671201). Note: nearly all actives have a fitted effect of over 50% in size. The conditions noted are these: P450-Glo CYP3A4 enzyme, luciferin luminescence, 1 h; series mostly up to 115 µM. In outline:
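Relative luminescence units after 20 min with luciferin detection reagent served as read-out. Beforehand, CYP3A4 turned over a proluciferin substrate for 1 h at room temperature with NADPH regeneration, following 10 min compound preincubation.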

Records with an inconclusive call do not appear. Calls of active or inactive are those of the source. Calls come from the whole dose curve; as a rule, active = well fitted curve in the direction sought with a large enough effect in the repeat runs; inconclusive = weak or mixed curves; inactive = no such curve, though single readings can be large; an effect the other way counts as inactive or inconclusive.
Potency is the fitted concentration of half-maximal effect.

Sequence of Cytochrome P450 3A4 (Homo sapiens) (P08684 whole entry, looked up): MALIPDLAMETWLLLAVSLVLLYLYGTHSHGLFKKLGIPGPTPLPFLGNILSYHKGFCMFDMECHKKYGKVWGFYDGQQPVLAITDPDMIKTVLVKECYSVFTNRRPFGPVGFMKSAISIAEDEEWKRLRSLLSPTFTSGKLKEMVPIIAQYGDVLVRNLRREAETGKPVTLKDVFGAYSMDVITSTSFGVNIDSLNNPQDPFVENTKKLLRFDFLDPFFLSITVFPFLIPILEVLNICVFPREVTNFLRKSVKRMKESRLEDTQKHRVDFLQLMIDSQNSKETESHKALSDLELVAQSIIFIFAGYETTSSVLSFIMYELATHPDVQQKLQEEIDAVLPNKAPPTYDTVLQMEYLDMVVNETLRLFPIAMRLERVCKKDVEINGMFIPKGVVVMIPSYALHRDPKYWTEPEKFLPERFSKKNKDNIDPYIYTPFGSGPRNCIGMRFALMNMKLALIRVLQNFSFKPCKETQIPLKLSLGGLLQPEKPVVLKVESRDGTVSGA
Sequence of Cytochrome P450 2C19 (Homo sapiens) (P33261 whole entry, looked up): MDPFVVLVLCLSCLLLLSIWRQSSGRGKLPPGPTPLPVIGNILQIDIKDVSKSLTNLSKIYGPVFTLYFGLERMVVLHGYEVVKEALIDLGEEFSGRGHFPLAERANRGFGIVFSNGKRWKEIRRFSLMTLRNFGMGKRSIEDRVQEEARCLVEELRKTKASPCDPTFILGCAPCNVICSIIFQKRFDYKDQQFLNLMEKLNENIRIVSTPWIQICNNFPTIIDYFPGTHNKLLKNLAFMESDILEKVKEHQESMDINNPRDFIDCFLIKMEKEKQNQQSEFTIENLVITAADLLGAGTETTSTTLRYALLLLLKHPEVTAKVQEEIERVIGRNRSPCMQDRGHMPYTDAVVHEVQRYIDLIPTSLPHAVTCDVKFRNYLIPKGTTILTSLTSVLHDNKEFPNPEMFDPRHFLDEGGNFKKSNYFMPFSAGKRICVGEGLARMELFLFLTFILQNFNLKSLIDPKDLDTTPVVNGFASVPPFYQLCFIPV
Sequence of Cytochrome P450 2C9 (Homo sapiens) (P11712 whole entry, looked up): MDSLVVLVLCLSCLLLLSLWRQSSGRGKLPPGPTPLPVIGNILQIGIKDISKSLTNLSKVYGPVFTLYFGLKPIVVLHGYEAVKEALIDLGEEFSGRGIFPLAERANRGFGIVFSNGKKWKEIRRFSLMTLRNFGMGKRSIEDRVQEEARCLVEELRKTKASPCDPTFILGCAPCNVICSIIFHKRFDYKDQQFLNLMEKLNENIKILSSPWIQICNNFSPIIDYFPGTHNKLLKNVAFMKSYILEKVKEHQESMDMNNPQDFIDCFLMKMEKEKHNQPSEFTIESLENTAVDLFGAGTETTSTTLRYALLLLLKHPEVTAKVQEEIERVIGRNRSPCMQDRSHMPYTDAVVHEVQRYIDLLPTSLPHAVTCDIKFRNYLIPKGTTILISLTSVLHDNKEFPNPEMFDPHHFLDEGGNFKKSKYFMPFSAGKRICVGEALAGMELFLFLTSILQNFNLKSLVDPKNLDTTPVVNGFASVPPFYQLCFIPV
Sequence of Voltage-gated inwardly rectifying potassium channel KCNH2 (Homo sapiens) (Q12809 whole entry, looked up): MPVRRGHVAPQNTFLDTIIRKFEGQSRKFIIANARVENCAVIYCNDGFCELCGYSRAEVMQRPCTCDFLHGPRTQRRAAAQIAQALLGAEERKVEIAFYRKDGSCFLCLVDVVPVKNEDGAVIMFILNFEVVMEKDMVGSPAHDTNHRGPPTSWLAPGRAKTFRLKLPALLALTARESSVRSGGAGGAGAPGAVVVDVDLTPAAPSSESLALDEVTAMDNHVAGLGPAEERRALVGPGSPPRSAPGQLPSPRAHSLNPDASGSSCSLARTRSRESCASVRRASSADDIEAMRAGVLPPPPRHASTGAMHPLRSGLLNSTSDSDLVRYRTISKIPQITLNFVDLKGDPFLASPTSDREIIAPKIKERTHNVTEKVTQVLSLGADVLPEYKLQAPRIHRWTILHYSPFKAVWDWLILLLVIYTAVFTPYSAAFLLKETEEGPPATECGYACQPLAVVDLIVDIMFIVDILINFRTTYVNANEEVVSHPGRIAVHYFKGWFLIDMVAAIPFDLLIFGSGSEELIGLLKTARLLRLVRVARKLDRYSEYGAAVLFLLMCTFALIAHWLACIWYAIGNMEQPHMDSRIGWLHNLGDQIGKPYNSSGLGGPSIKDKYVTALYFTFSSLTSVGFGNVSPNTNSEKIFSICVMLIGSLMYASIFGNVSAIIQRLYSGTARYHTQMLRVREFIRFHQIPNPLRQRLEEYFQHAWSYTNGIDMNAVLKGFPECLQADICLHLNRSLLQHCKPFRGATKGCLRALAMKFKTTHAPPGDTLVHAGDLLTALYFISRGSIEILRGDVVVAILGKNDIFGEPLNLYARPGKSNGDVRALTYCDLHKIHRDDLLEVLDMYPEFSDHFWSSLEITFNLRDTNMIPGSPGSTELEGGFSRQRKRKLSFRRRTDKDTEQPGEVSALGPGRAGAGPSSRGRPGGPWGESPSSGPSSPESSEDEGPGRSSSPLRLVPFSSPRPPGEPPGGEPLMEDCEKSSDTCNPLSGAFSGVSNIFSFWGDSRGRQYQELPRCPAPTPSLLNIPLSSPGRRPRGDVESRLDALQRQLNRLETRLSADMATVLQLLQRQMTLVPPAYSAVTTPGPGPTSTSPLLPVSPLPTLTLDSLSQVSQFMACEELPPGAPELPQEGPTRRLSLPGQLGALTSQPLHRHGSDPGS
Sequence of Cytochrome P450 1A2 (Homo sapiens) (P05177 whole entry, looked up): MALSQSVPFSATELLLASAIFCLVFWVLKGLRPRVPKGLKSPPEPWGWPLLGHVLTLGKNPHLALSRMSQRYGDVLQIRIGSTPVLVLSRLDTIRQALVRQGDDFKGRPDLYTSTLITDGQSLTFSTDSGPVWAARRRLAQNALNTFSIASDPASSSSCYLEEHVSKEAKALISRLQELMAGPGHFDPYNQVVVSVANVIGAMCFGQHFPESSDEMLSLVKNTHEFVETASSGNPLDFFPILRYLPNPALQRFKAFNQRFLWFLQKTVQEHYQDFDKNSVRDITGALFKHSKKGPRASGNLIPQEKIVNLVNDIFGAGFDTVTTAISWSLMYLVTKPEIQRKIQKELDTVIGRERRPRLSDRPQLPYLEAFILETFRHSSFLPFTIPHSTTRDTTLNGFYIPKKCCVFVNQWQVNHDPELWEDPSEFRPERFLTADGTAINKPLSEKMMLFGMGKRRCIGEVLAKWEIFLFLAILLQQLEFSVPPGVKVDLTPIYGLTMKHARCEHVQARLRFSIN

On to `Nc1nc(N)nc(-c2cc(Cl)ccc2Cl)n1`, for which the Potency entry in experiment [1], in experiment [2], in experiment [4] and in experiment [5] was “inactive” in each case. In addition, in experiment [3], the Potency was 17.4 µM (active).

For `Nc1ccc(C(=O)O)c(O)c1`, the Potency result in experiment [1], in experiment [2], in experiment [3], in experiment [4] and in experiment [5] was “inactive” in each case.

`COc1ccc(NC(=O)CC(C)=O)cc1`: the Potency result in experiment [1], in experiment [2], in experiment [4] and in experiment [5] was “inactive” each time. Also, the Potency in experiment [3] is 25.2 µM (active).

Regarding `CCCCCCOC(=O)C(C)CC` (stereo not given), the Potency result in experiment [1], in experiment [2], in experiment [3], in experiment [4] and in experiment [5] was “inactive” throughout.

`O=C(c1ccc(O)c(O)c1)c1ccc(O)cc1O`: the figures for the Potency in experiment [1], in experiment [3] and in experiment [5] were 17.8 µM (active), 31.7 µM (active) and 5.63 µM (active), respectively. The Potency result in experiment [2] and in experiment [4] was “inactive” throughout.

For the compound `OC[C@@H](O)[C@@H](O)CO`, the Potency result in experiment [1], in experiment [2], in experiment [3], in experiment [4] and in experiment [5] was “inactive” in each case.

In the case of `CCCCCC/C=C\CCCCCCCC(=O)O`, the results for the Potency in experiment [1] and in experiment [2] were 50.2 µM (active) and 71 µM (active), respectively. Further, the Potency result in experiment [3], in experiment [4] and in experiment [5] was “inactive” each time.

With `CCc1ccc(Br)cc1`, the Potency result in experiment [1], in experiment [2], in experiment [3], in experiment [4] and in experiment [5] was “inactive” in each case.

Consider `c1cnccn1`, for which the Potency result in experiment [1], in experiment [2], in experiment [4] and in experiment [5] was “inactive” each time. The Potency in experiment [3] was 36.8 µM (active).

On to `Cl[Si](Cl)(c1ccccc1)c1ccccc1`, for which the Potency was 20.5 µM (active) in experiment [1], 23 µM (active) in experiment [2], 64.8 µM (active) in experiment [3] and 5.14 µM (active) in experiment [5]. The Potency result in experiment [4] is “inactive”.

Regarding `OC[C@H]1O[C@H](O[C@H]2O[C@H](CO)[C@@H](O)[C@H](O)[C@H]2O)[C@H](O)[C@@H](O)[C@@H]1O`, the Potency result in experiment [1], in experiment [2], in experiment [4] and in experiment [5] was “inactive” throughout. The Potency in experiment [3] was 63.7 µM (active).

As for `O=S(=O)(O)c1ccc(Nc2nc(Nc3ccc(/C=C/c4ccc(Nc5nc(Nc6ccc(S(=O)(=O)O)cc6)nc(N(CCO)CCO)n5)cc4S(=O)(=O)O)c(S(=O)(=O)O)c3)nc(N(CCO)CCO)n2)cc1`, the Potency entry in experiment [1], in experiment [2], in experiment [3], in experiment [4] and in experiment [5] was “inactive” each time.

`O=[N+]([O-])c1cccc(C(F)(F)F)c1`: the Potency entry in experiment [1], in experiment [2], in experiment [3], in experiment [4] and in experiment [5] was “inactive” each time.

As for `O=C(O)c1cc(=O)c2ccccc2o1`, the Potency entry in experiment [1], in experiment [2], in experiment [3], in experiment [4] and in experiment [5] was “inactive” each time.

Take `O=C(O)c1cc(-c2ccc(F)cc2F)ccc1O`: the Potency result in experiment [1], in experiment [3], in experiment [4] and in experiment [5] was “inactive” in each case. For the same compound, the Potency in experiment [2] is 24.5 µM (active).

In the case of `CCN(CC)c1ccc2c(-c3ccc(S(=O)(=O)O)cc3S(=O)(=O)[O-])c3ccc(=[N+](CC)CC)cc-3oc2c1`, the Potency was 92.2 µM (active) in experiment [1], 16.4 µM (active) in experiment [2], 20.7 µM (active) in experiment [3] and 14.6 µM (active) in experiment [5]. Moreover, in experiment [4], the Potency entry is “inactive”.

With `O=C(O)c1cccc(C(F)(F)F)c1`, the Potency result in experiment [1], in experiment [3], in experiment [4] and in experiment [5] was “inactive” in each case. In experiment [2], the Potency was 79.6 µM (active).

With `CCCCCC(C)OC(=O)COc1ccc(Cl)c2cccnc12` (stereo not given), the Potency in experiment [1] was 7.96 µM (active); in experiment [2] it was 11.2 µM (active); in experiment [3] it was 5.03 µM (active); in experiment [4] it was 9.77 µM (active); in experiment [5], 12.6 µM (active).

Take `NC(=O)c1cccc([N+](=O)[O-])c1`: the Potency result in experiment [1], in experiment [2], in experiment [4] and in experiment [5] was “inactive” throughout. In addition, in experiment [3], the Potency is 35.4 µM (active).

With `CCCC(=O)OCCc1ccccc1`, the Potency entry in experiment [1], in experiment [2], in experiment [3], in experiment [4] and in experiment [5] was “inactive” in each case.

`Cc1cc(C(C#N)c2ccc(Cl)cc2)c(Cl)cc1NC(=O)c1cc(I)cc(I)c1O` (stereo not given): the Potency in experiment [1] was 8.71 µM (active); in experiment [2], 17.4 µM (active). Besides, the Potency entry in experiment [3], in experiment [4] and in experiment [5] was “inactive” throughout.

On to `CCCC1CCC(=O)CC1`, for which the Potency result in experiment [1], in experiment [2], in experiment [3], in experiment [4] and in experiment [5] was “inactive” in each case.

In the case of `O=c1[nH]c(=O)n([C@H]2C[C@H](O)[C@@H](CO)O2)cc1F`, the Potency entry in experiment [1], in experiment [2], in experiment [3], in experiment [4] and in experiment [5] was “inactive” throughout.

In the case of `Cc1cc(-n2nc3ccc(Cl)cc3n2)c(O)c(C(C)(C)C)c1`, the Potency result in experiment [1], in experiment [2], in experiment [3], in experiment [4] and in experiment [5] was “inactive” throughout.

With `CC(=O)OCC=C(C)C`, the Potency result in experiment [1], in experiment [2], in experiment [3], in experiment [4] and in experiment [5] was “inactive” throughout.

With `Cc1cc(-c2ccc(N=Nc3cc(S(=O)(=O)O)c4ccccc4c3N)c(C)c2)ccc1N=Nc1cc(S(=O)(=O)O)c2ccccc2c1N`, the Potency entry in experiment [1], in experiment [2], in experiment [3] and in experiment [5] was “inactive” throughout. For the same compound, in experiment [4], the Potency was 19.6 µM (active).

With `CC[C@H](C)COC(=O)/C=C/c1ccc(N=Cc2ccc(OC)cc2)cc1`, the Potency is 0.893 µM (active) in experiment [1]; 5.63 µM (active) in experiment [2]; 5.63 µM (active) in experiment [3]; 43.6 µM (active) in experiment [4]; 5.63 µM (active) in experiment [5].

For the compound `O=C(O)Cc1ccc2c(c1)C(=O)c1ccccc1CO2`, the Potency result in experiment [1], in experiment [2], in experiment [3], in experiment [4] and in experiment [5] was “inactive” each time.

With `Cc1ccc(C(=O)O)cc1`, the Potency entry in experiment [1], in experiment [2], in experiment [3], in experiment [4] and in experiment [5] was “inactive” in each case.

For `CC(=O)c1ccc(C(C)=O)cc1`, the Potency in experiment [1] was 64.8 µM (active); in experiment [3], 28.9 µM (active). In addition, the Potency entry in experiment [2], in experiment [4] and in experiment [5] was “inactive” in each case.
